# Rows were chosen to be rich in hits. Some 3.7% of all compounds tested hit in one or more screens of this group.
# GDH-TPI counter: counter-screen for M. tuberculosis FBA inhibitors: GDH-TPI coupled enzymes | inhibition, % at 4.8 µM | 360,000 compounds, 1.2% hits | AID 588335 | GDH-TPI coupled enzyme counterscreen, NADH absorbance; in the data active means inhibition above about 30%;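 further: 0% = DMSO wells and 100% = wells lacking the enzyme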
# Mtb bLac sens: beta-lactam sensitization of Mtb H37Rv; 330,000 compounds, 0.27% hits; inhibition, % at 25 µM; M. tuberculosis H37Rv growth with meropenem, percent inhibition; call rule not given here;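 further: growth measured after seven days incubation then overnight dye step; 0% = bacteria only wells and 100% = bacteria with antibiotic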
# Mtb FBA inh: Mtb fructose-bisphosphate aldolase inhibition; P9WQA3; purified M. tuberculosis FBA, fluorescence read-out; inhibition, % at 1 µM; 360,000 compounds, 2.3% hits; in the data active means inhibition above about 27%;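 further: 0% = vehicle and 100% = reference inhibitor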
# FadD28 FP inh: blocks FadD28 binding to the bisubstrate probe; fluorescence polarization; inhibition, % at 12.5 µM; 360,000 compounds, 0.22% hits; in the data active means inhibition above about 8.5%, passing the limit was not always enough; inconclusive means no clear call, values can overlap the other calls
# UGM FP inh: Mtb UDP-galactopyranose mutase inhibition; P9WIQ1; purified UGM, fluorescence polarization probe displacement; inhibition, % at 10 µM; 320,000 compounds, 0.06% hits; AID 504406; in the data active means inhibition above about 10%, passing the limit was not always enough; inconclusive means no clear call, values can overlap the other calls
# Rv3671c protease: inhibitors of M. tuberculosis serine protease Rv3671c; P9WHR9; inhibition, % at 5.96 µM; 320,000 compounds, 0.048% hits; in the data active means inhibition above about 38%;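 further: extracellular domain of Rv3671c used as enzyme; 0% = enzyme with DMSO and 100% = no enzyme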
# Target sequence (P9WHR9 whole entry, looked up, the tested form may be a part): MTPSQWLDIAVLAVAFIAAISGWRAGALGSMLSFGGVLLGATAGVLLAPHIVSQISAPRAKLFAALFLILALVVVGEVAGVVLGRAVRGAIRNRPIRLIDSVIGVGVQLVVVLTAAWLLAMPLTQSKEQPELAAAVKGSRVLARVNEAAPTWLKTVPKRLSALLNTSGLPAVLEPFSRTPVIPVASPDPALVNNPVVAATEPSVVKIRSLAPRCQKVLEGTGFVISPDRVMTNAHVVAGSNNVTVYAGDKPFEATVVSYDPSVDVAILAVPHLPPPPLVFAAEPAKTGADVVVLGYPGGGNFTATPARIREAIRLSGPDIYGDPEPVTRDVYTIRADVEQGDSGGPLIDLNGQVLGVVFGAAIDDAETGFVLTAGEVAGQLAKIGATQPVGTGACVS
# * = called active by the depositor; ? = inconclusive; · = not tested or not shown; + = active, no number.
SMILES,GDH-TPI counter,Mtb bLac sens,Mtb FBA inh,FadD28 FP inh,UGM FP inh,Rv3671c protease
Cc1ccc(-c2nn3c(C)nnc3s2)cc1N,19.1,-7.0,15.7,-1.5,2.3,-4.7
Cc1cccc(S(=O)(=O)NC(=O)C2(C)CCN2C(=O)CC2CCCCC2)c1 (configuration not stated),4.9,·,-0.1,-0.6,·,·
COc1ccccc1NS(=O)(=O)c1ccc(NC(=O)c2[nH]nc(OC)c2[N+](=O)[O-])cc1,17.9,-6.9,-3.4,0.8,2.5,·
O=C(/C=C/[C@H]1O[C@@H](n2ccc(=O)[nH]c2=O)[C@H](O)[C@@H]1O)NC(c1ccccc1)c1ccccc1,·,·,2.3,-0.6,·,·
COc1cc(/C=C2\CC/C(=C\c3cc(OC)c(O)c(OC)c3)C2=O)cc(OC)c1O,15.5,12.8,-9.3,?,17.3*,-29.0
O=C(CN1C(=O)NC2(CCCC2)C1=O)Oc1ccc2ccc(=O)oc2c1,26.5,1.0,·,0.8,-1.8,10.6
CNc1cncc(-c2cccc(O)c2)n1,25.2,·,199.7*,0.9,·,·
c1ccc2c(c1)-c1cccc3cccc-2c13,7.8,-3.7,9.7,-0.4,-2.0,9.0
Cc1cc(=O)oc2cc(NC(=O)CC3(CC(=O)O)CCCC3)ccc12,19.5,-9.2,+,-2.2,1.4,4.7
CC(/C=C/c1ccco1)=N/NC(=O)c1ccccc1Cl,32.3*,10.3,-0.9,0.1,2.7,4.9
CCOC(=O)C1(C)CCCN(C(=O)c2ccccc2F)C1 (configuration not stated),-4.6,·,0.5,-1.5,·,·
CCOC(=O)Nc1ccc2c(CN3C(=O)NC4(CCCC4)C3=O)cc(=O)oc2c1,22.8,·,+,-2.7,·,·
COc1ccccc1CNC(=O)c1ccc2nc3[nH]c4ccccc4c3nc2c1,39.5*,9.7,-0.5,-0.6,-0.3,-56.3
CCN(CC)c1cc(C)c(C#N)c2nc3ccccc3n12,-14.3,-0.6,22.5,-4.5,0.6,1.2
CCc1c(C(=O)NNC(=S)Nc2ccc(S(=O)(=O)Nc3ncccn3)cc2)csc1C,10.0,-4.6,-0.9,9.6*,2.8,2.3
CC(=O)Nc1c(C#N)c(-c2ccccc2)c(C#N)c(=O)n1-c1ccc(C)cc1,33.0*,·,0.6,-2.4,·,·
Nc1nc(NCc2ccccc2)nc(NCCO)c1[N+](=O)[O-],31.7*,-5.9,-4.5,0.1,-1.5,-1.0
CC(C)(C)NC(=O)CN1C(=O)c2cccc3cccc1c23,9.8,·,-3.8,-2.7,·,·
COc1cc(OC)c2c(=O)c(OC)c(-c3ccc(OC)c(OC)c3)oc2c1,22.2,-7.6,102.7*,-2.8,-1.0,-5.2
CC1CCN(Cc2cc(=O)oc3cc(O)c(Cl)cc23)CC1,12.1,-3.0,+,-0.2,0.8,6.0
Cn1nc(C(C)(C)C)cc1NC(=O)C1(C)CCN1C(=O)Cc1ccc(-c2ccccc2)cc1 (configuration not stated),-3.6,·,-1.8,-0.8,·,·
CCOC(=O)C(=CNc1ccc2c(c1)CCN2C(C)=O)C(=O)OCC,34.6*,78.9,-3.0,-2.8,-1.8,3.9
Nc1ccc2c(O)cc(S(=O)(=O)O)cc2c1,4.4,·,2.5,-0.4,·,·
